Assay results: PubChem BioAssay (Tox21)
Results filed as inconclusive are left out. A call without a number means that no potency is given here. Activity calls are given as the source filed them. The call rests on the fitted dose curve; in most records, active means well fitted inhibition curve with a large enough effect in the repeat runs; inconclusive means weak or mixed curves; inactive means no such curve, though single readings can be large or run the other way.

Target: Cytochrome P450 3A4 (Homo sapiens) (UniProt P08684)
Test: Cytochrome P450 Family 3 Subfamily A Member 4 (CYP3A4) small molecule antagonists: luciferase reporter qHTS assay (AID 1671201); further: nearly all actives have a fitted effect of over 50% in size
Details: P450-Glo CYP3A4 enzyme, luciferin luminescence, 1 h; series mostly up to 115 µM
How it was run: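 Inhibition of CYP3A4 is measured as loss of light: the enzyme converts a proluciferin substrate to luciferin, detected luminescently. Reaction ran 1 h at room temperature with NADPH regeneration after a 10 min compound preincubation.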
Potency means the concentration at half of the fitted maximal effect.

Sequence of Cytochrome P450 3A4 (Homo sapiens) (P08684 whole entry, looked up): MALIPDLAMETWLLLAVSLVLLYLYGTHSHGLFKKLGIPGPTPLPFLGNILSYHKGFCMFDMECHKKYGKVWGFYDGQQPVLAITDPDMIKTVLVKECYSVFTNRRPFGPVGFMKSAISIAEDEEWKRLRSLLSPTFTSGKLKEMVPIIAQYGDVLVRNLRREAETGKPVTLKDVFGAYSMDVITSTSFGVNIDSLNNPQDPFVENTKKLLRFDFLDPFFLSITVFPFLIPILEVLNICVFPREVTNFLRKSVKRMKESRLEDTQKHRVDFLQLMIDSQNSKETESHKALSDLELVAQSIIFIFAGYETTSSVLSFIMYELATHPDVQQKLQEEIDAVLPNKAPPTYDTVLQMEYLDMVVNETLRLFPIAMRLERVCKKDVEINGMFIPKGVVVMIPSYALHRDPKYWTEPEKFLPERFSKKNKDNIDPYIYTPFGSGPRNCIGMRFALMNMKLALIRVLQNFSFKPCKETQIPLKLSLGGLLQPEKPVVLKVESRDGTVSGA

SMILES | Potency
CN1CCCC(CC2c3ccccc3Sc3ccccc32)C1 (configuration not stated) | inactive
O=C(O)CCC(=O)C(=O)O | inactive
O=C=Nc1ccc(Cl)c(Cl)c1 | 31.2 µM (active)
O=[N+]([O-])c1ccc(O/N=C/c2cc(Br)c(O)c(Br)c2)c([N+](=O)[O-])c1 | inactive
C=C1C[C@@]23CC[C@H]4[C@@](C)(CCC[C@@]4(C)C(=O)O[C@@H]4O[C@H](CO)[C@@H](O)[C@H](O)[C@H]4O)[C@@H]2CC[C@]1(O[C@@H]1O[C@H](CO)[C@@H](O)[C@H](O[C@@H]2O[C@H](CO)[C@@H](O)[C@H](O)[C@H]2O)[C@H]1O[C@@H]1O[C@H](CO)[C@@H](O)[C@H](O)[C@H]1O)C3 | inactive
COc1cc(C(=O)NCCCCCC(=O)O)cc(OC)c1OC | inactive
CC1=C(Br)C(=O)C(Br)=C/C1=C(/c1ccccc1S(=O)(=O)O)c1cc(Br)c(O)c(Br)c1C | 24.2 µM (active)
N#CCCN(CCO)CCO | inactive
CC(C)(C)C(=O)C(=O)O | inactive
CC1CC(C)C(=O)C1=O (configuration not stated) | inactive
CC(=O)c1cc2ccccc2s1 | inactive
C/C=C/C=C/C=O | inactive
C=CCc1ccccc1OCC(O)CNC(C)C (configuration not stated) | inactive
O=C(/C=C/c1ccccc1)OCCc1ccccc1 | inactive
O=[N+]([O-])c1ccc(Nc2ccc(Nc3ccccc3)c(S(=O)(=O)O)c2)c([N+](=O)[O-])c1 | inactive
COC(=O)c1nc(Cl)c(Cl)nc1N | inactive

SMILES | Potency
CCCCCC#CC(=O)OC | inactive
Oc1c(I)cc(I)c2cccnc12 | inactive
C[C@]1(Cn2ccnn2)[C@H](C(=O)O)N2C(=O)C[C@H]2S1(=O)=O | inactive
C=C(C)[C@@H]1CCC2=CCC[C@@H](C)[C@]2(C)C1 | 71 µM (active)
CCC(OCCCOC)OC(C)=O (configuration not stated) | inactive
O=C(Cn1ccnc1[N+](=O)[O-])NCCO | inactive
NC1[C@H]2CN(c3nc4c(cc3F)c(=O)c(C(=O)O)cn4-c3ccc(F)cc3F)C[C@@H]12 (some centres not stated) | inactive
C=COCC(C)C | inactive
NCCNCCO | inactive
Oc1ccc(Cl)c2cccnc12 | inactive
C[C@@H](O)[C@H]1C(=O)N2C(C(=O)O)=C([C@H]3CCCO3)S[C@H]12 | inactive
C1COC1 | inactive
O=c1cc(-c2ccccc2)oc2ccc3ccccc3c12 | 17.8 µM (active)
CCOC(=O)c1ccc(O)c(O)c1 | inactive
O=C(O)C[C@H](NC(=O)OCc1ccccc1)C(=O)O | inactive
O=c1[nH]c2ccc(Cl)cc2o1 | inactive
